The source of these data is PubChem BioAssay (Tox21).

SMILES strings stand for the structures. “And” between values parts separate entries of the source, which are not always exact repeats. Equal entries are not always repeated. Results filed as inconclusive are left out. Where a call stands in place of a potency, no number is given. Some compounds were tested as several samples or in several runs, with calls that do not always agree. The source made the active and inactive calls. Unless noted, calls come from the whole dose curve.

A short description of the first test: qHTS assay to identify small molecule agonists of H2AX (AID 1224845; active = well fitted activation curve with a large enough effect in the signal ratio in the repeat runs, not every such curve was filed as active; the % refers to the signal ratio). The settings on record: CHO-K1 phospho-H2AX Ser139 HTRF, 3 h; series mostly up to 154 µM. Summed up: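 Wild-type CHO-K1 cells plated overnight, then exposed 3 hr at 37C to compounds at 15 concentrations (0.76% DMSO). Lysed, then HTRF anti-pH2AX(S139)-cryptate/anti-H2AX-d2 detection after 24 hr at room temperature; emissions 665 and 620 nm.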
As for `CCOCCOCCO`, the call was inactive.
For `C/C=C/C(=O)O`, the compound was classed as inactive.
Still for that read-out and setting: the entry for `O=C(Nc1ccc([N+](=O)[O-])cc1Cl)c1cc(Cl)ccc1O` is “inactive”; for `COC(=O)CCC(=O)OC` it is “inactive”; for `O=CCc1ccccc1` it is “inactive”.
On the same count and under the same terms, as for `COC(=O)c1ccccc1`, the entry is “inactive”.
Still for that read-out and setting: the entry for `CC(C)OC=O` is “inactive”; for `Nc1ccc(S(=O)(=O)Nc2cnc3ccccc3n2)cc1` it is “inactive”.
As for `O=C(O)c1ccccc1Nc1cccc(C(F)(F)F)c1`, the compound was called inactive.
Same read-out and setting: the entry for `CN(C)CCN(Cc1cccs1)c1ccccn1` is “inactive”; for `CCC(C)(O)CCCC(C)C` (stereo unspecified) it is “inactive”.
Take `Cc1c(C(N)=O)cc([N+](=O)[O-])cc1[N+](=O)[O-]`: the outcome was inactive.
The same measure, in the same setting: the entry for `O=C(COc1ccc(Cl)cc1)N1CCN(Cc2ccc3c(c2)OCO3)CC1` is “inactive”; for `CN(C)c1nc(N(C)C)nc(N(C)C)n1` it is “inactive”; for `Cc1cccc([N+](=O)[O-])c1C` it is “inactive”.
On the same count and under the same terms, the entry for `CC(C)=CCC/C(C)=C\CO` is “inactive”; for `Cc1ncc[nH]1` it is “inactive”; for `O=CCCCC=O` it is “inactive”.
As to `CCCCCCCCCC(=O)OC`, the compound was classed as inactive.
Still for that read-out and setting: the entry for `CCCc1c(OCCCCc2nn[nH]n2)ccc(C(C)=O)c1O` is “inactive”.
Same read-out and setting: as for `C[Si](C)(C)O[Si](C)(C)C`, the entry is “inactive”; as for `C=C(C)C1CC=C(C)CC1` (stereo unspecified), “inactive”.
On to `C#C[C@]1(O)CC[C@H]2[C@@H]3CCC4=Cc5oncc5C[C@]4(C)[C@H]3CC[C@@]21C`, for which the call was inactive.
Consider `COc1ccc(C(=O)CC(=O)c2ccc(C(C)(C)C)cc2)cc1`, for which the result was inactive.
Same read-out and setting: the entry for `CC(C)=CCCC(C)CCO` (stereo unspecified) is “inactive”; for `C[C@]12CCC(=O)C=C1CC[C@@H]1[C@@H]2C(=O)C[C@@]2(C)[C@H]1CC[C@]2(O)C(=O)CO` it is “inactive”.
Same read-out and setting: as for `OC1CCCCCCCCCCC1`, the entry is “inactive”; as for `CC(=O)C1(C)CC2=C(CCCC2(C)C)CC1C` (stereo unspecified), “inactive”; as for `C=CC(C)(CCC=C(C)C)OC(C)=O` (stereo unspecified), “inactive”.
On the same count and under the same terms, the entry for `NNc1ccc(C(=O)O)cc1` is “inactive”; for `CC(=O)c1ccccn1` it is “inactive”.
In the case of `COC(C)COC(C)COC(C)CO` (stereo unspecified), the compound was classed as inactive.
Still for that read-out and setting: the entry for `O=C=Nc1ccc(Cc2ccc(N=C=O)cc2)cc1` is “inactive”.
Still for that read-out and setting: as for `COc1ccc(OC)c(C(O)CNC(=O)CN)c1` (stereo unspecified), the entry is “inactive”; as for `O=S(=O)(O)c1ccc(O)cc1`, “inactive”.
On the same count and under the same terms, as for `CC(=O)CC/C=C(\C)CCC=C(C)C`, the entry is “inactive”.

The nature of a further test: qHTS assay to identify small molecule agonists of the hypoxia (HIF-1) signaling pathway (AID 1224846; active = well fitted activation curve with a large enough effect in the signal ratio in the repeat runs, not every such curve was filed as active; the % refers to the signal ratio; note: potency is the fitted concentration of half-maximal effect). The settings on record: HRE-bla ME-180 cells, beta-lactamase ratio, 17 h; series mostly up to 76.8 µM. Summed up:
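Measured by blue/green FRET after loading CCF4-AM: beta-lactamase expressed from a hypoxia response element in ME-180 cells. Test agents were delivered in DMSO and left 17 hrs; cells had been plated 5 hrs earlier in low-serum (0.5% dialyzed FBS) medium.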
Background: Quantitative high-throughput screening tests each substance at several concentrations.
For the compound `CCOCCOCCO`, the Potency result is “inactive”.
The same measure, in the same setting: as for `C/C=C/C(=O)O`, the entry is “inactive”; as for `COC(=O)c1ccccc1`, “inactive”; as for `Cc1ncc[nH]1`, “inactive”.
The same measure, in the same setting: the entry for `CCCCCCCCCC(=O)OC` is “inactive”.
The same measure, in the same setting: as for `C[Si](C)(C)O[Si](C)(C)C`, the entry is “inactive”; as for `C=C(C)C1CC=C(C)CC1` (stereo unspecified), “inactive”.
In the case of `COc1ccc(C(=O)CC(=O)c2ccc(C(C)(C)C)cc2)cc1`, the Potency result is “inactive”.
Still for that read-out and setting: the entry for `CC(C)=CCCC(C)CCO` (stereo unspecified) is “inactive”; for `c1ccc2c(c1)c1cccc3ccc4cccc2c4c31` it is 43.4 µM (active) and inactive.
On the same count and under the same terms, the entry for `OC1CCCCCCCCCCC1` is “inactive”; for `NNc1ccc(C(=O)O)cc1` it is “inactive”.
The same measure, in the same setting: as for `COC(C)COC(C)COC(C)CO` (stereo unspecified), the entry is “inactive”; as for `O=S(=O)(O)c1ccc(O)cc1`, “inactive”; as for `CC(=O)CC/C=C(\C)CCC=C(C)C`, “inactive”.

Another test is described as follows: qHTS assay to identify small molecule agonists of H2AX - cell viability counter screen (AID 1224847). Note: nearly all actives have a fitted effect of over 30% in size. Note: potency is the fitted concentration of half-maximal effect. The settings on record: CHO-K1 viability, CellTiter-Glo luminescence, 3 h; series mostly up to 154 µM. Summed up:
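Quantitative HTS viability measurement: CHO-K1 wild-type cells in serum (10% FBS) medium, short 3 hr drug exposure at 37C with 0.76% DMSO, CellTiter-Glo luminescent detection.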
Consider `CCOCCOCCO`, for which the Potency result is “inactive”.
Consider `O=C(Nc1ccc([N+](=O)[O-])cc1Cl)c1cc(Cl)ccc1O`, for which the Potency is 2.84 µM (active).
Regarding `COC(=O)CCC(=O)OC`, the Potency result was “inactive”.
On to `O=CCc1ccccc1`, for which the Potency result was “inactive”.
On the same count and under the same terms, as for `COC(=O)c1ccccc1`, the entry is “inactive”; as for `CC(C)OC=O`, “inactive”.
On the same count and under the same terms, as for `Nc1ccc(S(=O)(=O)Nc2cnc3ccccc3n2)cc1`, the entry is “inactive”; as for `c1cc(N(CC2CO2)CC2CO2)ccc1OCC1CO1` (stereo unspecified), “inactive”.
Same read-out and setting: as for `CCC(C)(O)CCCC(C)C` (stereo unspecified), the entry is “inactive”; as for `Cc1c(C(N)=O)cc([N+](=O)[O-])cc1[N+](=O)[O-]`, “inactive”.
For `CN(C)c1nc(N(C)C)nc(N(C)C)n1`, the Potency entry was “inactive”.
As to `Cc1cccc([N+](=O)[O-])c1C`, the Potency result is “inactive”.
Same read-out and setting: as for `CC(C)=CCC/C(C)=C\CO`, the entry is “inactive”.
In the case of `Cc1ncc[nH]1`, the Potency result was “inactive”.
On the same count and under the same terms, the entry for `O=CCCCC=O` is “inactive”; for `C=C(C)C1CC=C(C)CC1` (stereo unspecified) it is “inactive”; for `CC(C)=CCCC(C)CCO` (stereo unspecified) it is “inactive”.
The same measure, in the same setting: the entry for `c1ccc2c(c1)c1cccc3ccc4cccc2c4c31` is “inactive”.
For `OC1CCCCCCCCCCC1`, the Potency entry was “inactive”.
Same read-out and setting: as for `CC(=O)C1(C)CC2=C(CCCC2(C)C)CC1C` (stereo unspecified), the entry is “inactive”; as for `NNc1ccc(C(=O)O)cc1`, “inactive”.
Turning to `CC(=O)c1ccccn1`, the Potency result was “inactive”.
Same read-out and setting: as for `COC(C)COC(C)COC(C)CO` (stereo unspecified), the entry is “inactive”.

A further test in a line: qHTS assay to identify small molecule antagonists of the estrogen related receptor (ERR) signaling pathway from Tox21 library (AID 1224848; active = well fitted inhibition curve with a large enough effect in the repeat runs; note: nearly all actives have a fitted effect of over 50% in size; note: potency is the fitted concentration of half-maximal effect). The settings on record: ERR reporter cell line, luciferase antagonist mode, 18 h; series mostly up to 92.4 µM. The method in brief: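 Screening used an ERR reporter line supplied by NTP, exposed for 18 h at 37 C to library compounds delivered in DMSO. Signal was luciferase luminescence developed with ONE-Glo at room temperature for 30 min.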
On to `CCOCCOCCO`, for which the Potency result was “inactive”.
The same measure, in the same setting: the entry for `C/C=C/C(=O)O` is “inactive”; for `COC(=O)CCC(=O)OC` it is “inactive”; for `CC(C)OC=O` it is “inactive”.
On the same count and under the same terms, the figure for `c1cc(N(CC2CO2)CC2CO2)ccc1OCC1CO1` (stereo unspecified) is 61.2 µM (active) and 54.5 µM (active); for `O=C(COc1ccc(Cl)cc1)N1CCN(Cc2ccc3c(c2)OCO3)CC1` it is 27.3 µM (active) and 18.8 µM (active); for `O=CCCCC=O` it is “inactive”.
The same measure, in the same setting: as for `C#C[C@]1(O)CC[C@H]2[C@@H]3CCC4=Cc5oncc5C[C@]4(C)[C@H]3CC[C@@]21C`, the figure is 24.3 µM (active) and 23.7 µM (active); as for `CC(=O)C1(C)CC2=C(CCCC2(C)C)CC1C` (stereo unspecified), “inactive”; as for `COC(C)COC(C)COC(C)CO` (stereo unspecified), “inactive”.
As for `O=C=Nc1ccc(Cc2ccc(N=C=O)cc2)cc1`, the Potency result was “inactive”.
The same measure, in the same setting: as for `COc1ccc(OC)c(C(O)CNC(=O)CN)c1` (stereo unspecified), the entry is “inactive”.
